{"source": "the supplement of paper PMC11482750", "note": "± gives the standard deviation of the averaged measurements."}
{"compound": "CCOC(C)=O [ethyl acetate]", "experiment": "control-subtracted net OSN firing rate; higher = stronger neuronal activation", "conditions": "odorant dilution (vol/vol): 1/100", "description": "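Single sensillum recordings from olfactory sensory neurons. The neurons sit in the maxillary palp or antennal sensilla of D. melanogaster (wild type, mutants, or at1 empty-neuron lines expressing Or42a homologs or the A181D S307P mutant) and of four Scaptomyza species. Each odorant was given as a 1 s pulse from 20 µl loaded on filter paper at 1:100 vol/vol, diluted in mineral oil (γ-hexalactone in DMSO). Spikes were counted in a 0.5 s window starting 0.2 s after onset, background was subtracted, the count was doubled, and the mean solvent-control response was subtracted.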", "units": {"control-subtracted net OSN firing rate": "spikes/s"}}
{"target": "Canton-S (D. melanogaster) pb2b", "control-subtracted net OSN firing rate": "4 ± 6.4"}
{"target": "S. hsui pb1a-like", "control-subtracted net OSN firing rate": "98.3 ± 21"}
{"target": "S. hsui pb2a-like", "control-subtracted net OSN firing rate": "8 ± 5.1"}
{"target": "S. pallida pb3b-like", "control-subtracted net OSN firing rate": "28.7 ± 25"}
{"target": "S. flava pb3b-like", "control-subtracted net OSN firing rate": "0.333 ± 9.7"}
{"target": "S. hsui pb1b-like", "control-subtracted net OSN firing rate": "-16.7 ± 9.4"}
{"target": "S. hsui pb3a-like", "control-subtracted net OSN firing rate": "-4.33 ± 11"}
{"target": "S. flava pb1b-like", "control-subtracted net OSN firing rate": "-6.33 ± 12"}
{"target": "S. pallida pb1a-like", "control-subtracted net OSN firing rate": "80.3 ± 20"}
{"target": "S. pallida pb3a-like", "control-subtracted net OSN firing rate": "8.67 ± 14"}
{"target": "S. hsui pb3b-like", "control-subtracted net OSN firing rate": "-2.33 ± 2.3"}
{"target": "Canton-S (D. melanogaster) pb1b", "control-subtracted net OSN firing rate": "-7.33 ± 9.6"}
{"target": "S. pallida pb1b-like", "control-subtracted net OSN firing rate": "-12.7 ± 9.3"}
{"target": "S. pallida pb2a-like", "control-subtracted net OSN firing rate": "7.33 ± 11"}
{"target": "S. pallida pb2b-like", "control-subtracted net OSN firing rate": "9.33 ± 10"}
{"target": "S. hsui pb2b-like", "control-subtracted net OSN firing rate": "53 ± 37"}
{"target": "S. flava pb1a-like", "control-subtracted net OSN firing rate": "61.7 ± 23"}
{"target": "Canton-S (D. melanogaster) pb2a", "control-subtracted net OSN firing rate": "4.57 ± 6.5"}
{"target": "Canton-S (D. melanogaster) pb1a", "control-subtracted net OSN firing rate": "89.1 ± 27"}
{"target": "S. flava pb2b-like", "control-subtracted net OSN firing rate": "0.333 ± 7.3"}
{"target": "S. flava pb2a-like", "control-subtracted net OSN firing rate": "-1.67 ± 5.7"}
{"target": "Canton-S (D. melanogaster) pb3a", "control-subtracted net OSN firing rate": "1.33 ± 8.4"}
{"target": "S. flava pb3a-like", "control-subtracted net OSN firing rate": "6.67 ± 11"}
{"target": "Canton-S (D. melanogaster) pb3b", "control-subtracted net OSN firing rate": "0.333 ± 9.4"}
